The source made the active and inactive calls. Rule for the calls: active = hit-call score of the fitted dose curve at least 0.9, where 1 is the maximum; inactive = score below 0.9.
Key:
[1] = read-out: Human Leukocyte Antigen - DR isotype (HLADR), HLA-DRA (gene 3122); assay: BSK_BE3C_HLADR: BioMAP Diversity Plus: BE3C Assay for Human Leukocyte Antigen - DR isotype (HLADR) Biomarker Activity (AID 2283032); conditions: primary human bronchial epithelial cells; actives raise or lower the signal
Outline: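 BioMAP BE3C format: human bronchial epithelium, 24 h compound treatment, ELISA detection of HLA-DR, with bidirectional analysis relative to DMSO.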

[2] = read-out: Vascular cell adhesion molecule 1 (VCAM1), VCAM1 (gene 7412); assay: BSK_4H_VCAM1: BioMAP Diversity Plus: 4H Assay for Vascular cell adhesion molecule 1 (VCAM1) Biomarker Activity (AID 2283033); conditions: primary human endothelial cells (HUVEC); actives raise or lower the signal
Outline: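 In this human endothelial (HUVEC) system, biomarker ELISA was run 24 h after compound addition, and total protein in parallel wells was assessed by SRB at 560 nm; DMSO served as negative control.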

[3] = read-out: Interferon-gamma inducible Protein 10 (IP10), CXCL10 (gene 3627); assay: BSK_BE3C_IP10: BioMAP Diversity Plus: BE3C Assay for Interferon-gamma inducible Protein 10 (IP10) Biomarker Activity (AID 2283034); conditions: primary human bronchial epithelial cells; actives raise or lower the signal
Outline: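 BE3C cells (human bronchial epithelial, primary); 24 h exposure; ELISA for IP-10; DMSO-referenced bidirectional fit.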

[4] = read-out: Transforming growth factor beta 1 (TGFb1), TGFB1 (gene 7040); assay: BSK_BE3C_TGFb1: BioMAP Diversity Plus: BE3C Assay for Transforming growth factor beta 1 (TGFb1) Biomarker Activity (AID 2283036); conditions: primary human bronchial epithelial cells; actives raise or lower the signal
Outline: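 TGF-b1 measured via ELISA, 24 h after chemical dosing of human bronchial epithelial cells (BE3C). Overt cytotoxicity assessed in parallel by SRB (0.1%, TCA-fixed, 560 nm); analysis bidirectional relative to DMSO.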

[5] = read-out: Plasminogen activator inhibitor-1 (PAI1), SERPINE1 (gene 5054); assay: BSK_BE3C_PAI1: BioMAP Diversity Plus: BE3C Assay for Plasminogen activator inhibitor-1 (PAI1) Biomarker Activity (AID 2283037); conditions: primary human bronchial epithelial cells; actives raise or lower the signal
Outline: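 In this multiplexed primary-cell system, bronchial epithelial cells receive test chemical and are sampled at 24 h. PAI-1 is read by ELISA, with DMSO serving as negative control for bidirectional fitting.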

[6] = read-out: urokinase plasminogen activator (uPA), PLAU (gene 5328); assay: BSK_BE3C_uPA: BioMAP Diversity Plus: BE3C Assay for urokinase plasminogen activator (uPA) Biomarker Activity (AID 2283038); conditions: primary human bronchial epithelial cells; actives raise or lower the signal
Outline: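 ELISA read-out of uPA in human lung primary bronchial epithelial cultures, 24 h post-dosing. Gain or loss of signal fitted bidirectionally relative to DMSO baseline; cytotoxicity checked in parallel cultures via SRB total protein stain.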

[7] = read-out: Urokinase-type plasminogen activator receptor (uPAR), PLAUR (gene 5329); assay: BSK_BE3C_uPAR: BioMAP Diversity Plus: BE3C Assay for Urokinase-type plasminogen activator receptor (uPAR) Biomarker Activity (AID 2283039); conditions: primary human bronchial epithelial cells; actives raise or lower the signal
Outline: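 Chemically treated human bronchial epithelial cells (lung primary) are assayed for uPAR by ELISA after 24 h, with data fitted in both directions using DMSO as negative control.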

[8] = read-out: Interleukin-6 (IL6), IL6 (gene 3569); assay: BSK_CASM3C_IL6: BioMAP Diversity Plus: CASM3C Assay for Interleukin-6 (IL6) Biomarker Activity for (AID 2283040); conditions: primary human coronary artery smooth muscle cells; actives raise or lower the signal
[9] = read-out: Tissue plasminogen activator (tPA), PLAT (gene 5327); assay: BSK_BE3C_tPA: BioMAP Diversity Plus: BE3C Assay for Tissue plasminogen activator (tPA) Biomarker Activity (AID 2283041); conditions: primary human bronchial epithelial cells; actives raise or lower the signal
Outline: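 Using human lung primary bronchial epithelial cells, tPA was measured by ELISA 24 h after dosing; data fitted relative to DMSO.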

[10] = read-out: Interleukin-8 (IL8), CXCL8 (gene 3576); assay: BSK_CASM3C_IL8: BioMAP Diversity Plus: CASM3C Assay for Interleukin-8 (IL8) Biomarker Activity (AID 2283042); conditions: primary human coronary artery smooth muscle cells; actives raise or lower the signal;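 note: IL-8 protein level quantified by ELISA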
[11] = read-out: Human Leukocyte Antigen - DR isotype (HLADR), HLA-DRA (gene 3122); assay: BSK_CASM3C_HLADR: BioMAP Diversity Plus: CASM3C Assay for Human Leukocyte Antigen - DR isotype (HLADR) Biomarker Activity (AID 2283043); conditions: primary human coronary artery smooth muscle cells; actives raise or lower the signal;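 note: cell-surface HLA-DR protein level quantified by ELISA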
[12] = read-out: Macrophage colony-stimulating factor (MCSF), CSF1 (gene 1435); assay: BSK_CASM3C_MCSF: BioMAP Diversity Plus: CASM3C Assay for Macrophage colony-stimulating factor (MCSF) Biomarker Activity (AID 2283044); conditions: primary human coronary artery smooth muscle cells; actives raise or lower the signal;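 note: M-CSF protein amount quantified by ELISA after 24 h exposure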
[13] = read-out: Monocyte Chemoattractant Protein-1 (MCP1), CCL2 (gene 6347); assay: BSK_CASM3C_MCP1: BioMAP Diversity Plus: CASM3C Assay for Monocyte Chemoattractant Protein-1 (MCP1) Biomarker Activity (AID 2283046); conditions: primary human coronary artery smooth muscle cells; actives raise or lower the signal;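 note: MCP-1 level quantified by ELISA 24 h after dosing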
[14] = BSK_CASM3C_Proliferation: Cell Proliferation Assessment in the BioMAP Diversity Plus: CASM3C Assay (AID 2283047); conditions: primary human coronary artery smooth muscle cells;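 note: sulforhodamine B total protein stain as relative cell number at 560 nm; sub-confluent cells exposed 48 h before staining; fitted both ways against DMSO so gain or loss of cell number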
[15] = read-out: Monokine induced gamma interferon (MIG), CXCL9 (gene 4283); assay: BSK_CASM3C_MIG: BioMAP Diversity Plus: CASM3C Assay for Monokine induced gamma interferon (MIG) Biomarker Activity (AID 2283048); conditions: primary human coronary artery smooth muscle cells; actives raise or lower the signal;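 note: MIG protein level measured by ELISA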
[16] = read-out: serum amyloid A (SAA), SAA1 (gene 6288); assay: BSK_CASM3C_SAA: BioMAP Diversity Plus: CASM3C Assay for serum amyloid A (SAA) Biomarker Activity (AID 2283049); conditions: primary human coronary artery smooth muscle cells; actives raise or lower the signal;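 note: SAA protein level quantified by ELISA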
[17] = BSK_CASM3C_SRB: Viability Assessment in the BioMAP Diversity Plus: CASM3C Assay (AID 2283050); conditions: primary human coronary artery smooth muscle cells;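 note: total protein by SRB staining as cytotoxicity measure in parallel cultures; cells exposed to compound for 24 h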
[18] = read-out: Thrombomodulin, THBD (gene 7056); assay: BSK_CASM3C_Thrombomodulin: BioMAP Diversity Plus: CASM3C Assay for Thrombomodulin Biomarker Activity (AID 2283051); conditions: primary human coronary artery smooth muscle cells; actives raise or lower the signal;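 note: thrombomodulin protein level measured by ELISA 24 h after dosing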
[19] = read-out: Low-density lipoprotein receptor (LDLR), LDLR (gene 3949); assay: BSK_CASM3C_LDLR: BioMAP Diversity Plus: CASM3C Assay for Low-density lipoprotein receptor (LDLR) Biomarker Activity (AID 2283045); conditions: primary human coronary artery smooth muscle cells; actives raise or lower the signal;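 note: LDLR protein level on the cell surface quantified by ELISA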

Measured: AC50

CC(C)CCCCCCc1ccc(O)cc1
active: [1] 26.2 µM | [2] 7.96 µM | [3] 14.7 µM | [4] 26.2 µM | [5] 31 µM | [6] 31.6 µM | [7] 33.3 µM | [8] 36.9 µM | [9] 14.5 µM | [10] 36.2 µM | [11] 28.8 µM | [12] 31.2 µM | [13] 34.3 µM | [14] 15 µM | [15] 35.8 µM | [16] 30.9 µM | [17] 32.6 µM | [18] 4.65 µM

CCCCCCC(C)OC(=O)COc1nc(F)c(Cl)c(N)c1Cl (stereo not drawn)
active: [2] 39 µM | [10] 32.9 µM | [11] 31.9 µM | [12] 30.2 µM | [13] 29.9 µM | [14] 36.1 µM | [15] 31.6 µM | [16] 25.7 µM | [17] 35.3 µM | [18] 29.7 µM
inactive: [1] | [3] | [4] | [5] | [6] | [7] | [8] | [9] | [19]

C=CCOC(Cn1ccnc1)c1ccc(Cl)cc1Cl (stereo not drawn)
inactive: all assays above

C[C@]12C[C@H](O)[C@H]3[C@@H](CCC4=CC(=O)CC[C@@]43C)[C@@H]1CC[C@@H]2C(=O)CO
active: [3] 34.8 µM | [8] 0.447 µM | [10] 0.551 µM | [19] 21.1 µM | [13] 0.573 µM | [14] 0.397 µM | [16] 0.668 µM
not listed: [12]
inactive: all other assays above

OB(O)O
inactive: all assays above

CC(=O)[C@H]1CC[C@H]2[C@@H]3CCC4=CC(=O)CC[C@]4(C)[C@H]3CC[C@]12C
active: [11] 8.61 µM | [13] 3.95 µM | [14] 12.7 µM
not listed: [2]
inactive: all other assays above

CCN(Cc1c(F)cccc1Cl)c1c([N+](=O)[O-])cc(C(F)(F)F)cc1[N+](=O)[O-]
active: [2] 4.57 µM | [19] 13.5 µM | [14] 12.3 µM
inactive: all other assays above

CCOC(=O)C(C)Oc1ccc(Oc2nc3ccc(Cl)cc3o2)cc1 (stereo not drawn)
active: [1] 20 µM | [5] 33.5 µM | [6] 24.3 µM
inactive: all other assays above

CC1(C)C(C=C(Cl)Cl)C1C(=O)OCc1cccc(Oc2ccccc2)c1 (stereo not drawn)
active: [8] 6.26 µM | [18] 13.4 µM
inactive: all other assays above

From PubChem BioAssay (EPA / NIEHS)
